Experimental data taken from PubChem BioAssay AID1159580 (chemical genetic matrix, 2015).
About 2,000 (36%) of roughly 5,500 compounds were called active. Another 18% or so got no clear call; they are omitted. Rule as the data show it: active = normalized growth mostly below about 0.91 (no sharp cut-off); inconclusive = no clear call, values can overlap the other calls; inactive = mostly above about 0.92. Some of the results follow. Where a SMILES comes first, the peptide text is derived from it. Bridges are numbered along the chain shown (N, C = ends). [ ]: non-standard residue; d: D form. The star is where a group is joined. Octanoyl(6-Me) = CCC(C)CCCCC(=O)*; Dab = NCC[CH](N)C(=O)O

Test: chemical genetic growth profiling, strain panel (AID 1159580);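 also: tested at 20 µM; growth read once vehicle control cultures reached saturation at 30 °C; 1 = growth at the plate median or of vehicle wells; lower values mean less growth of the strain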
Conditions: growth OD

Measured: normalized growth

CCC(C)CCCCC(=O)NC(CCN)C(=O)NC(C(=O)NC(CCN)C(=O)NC1CCNC(=O)C(C(C)O)NC(=O)C(CCN)NC(=O)C(CCN)NC(=O)C(CC(C)C)NC(=O)C(Cc2ccccc2)NC(=O)C(CCN)NC1=O)C(C)O (configuration not stated) ({Octanoyl(6-Me)}-[Dab]T[Dab][Dab][Dab]FL[Dab][Dab]T; lactam 4-C; configuration not given here)
inactive: S. cerevisiae deletion strains, locus YJR075W, strain HOC1, hits give low values 0.997 | S. cerevisiae deletion strains, locus YKL009W, strain mrt4, hits give low values 0.99 | S. cerevisiae deletion strains, locus YKL068W, hits give low values 1 | S. cerevisiae deletion strains, locus YKL085W, strain MDH1 (second series), hits give low values 0.998 | S. cerevisiae deletion strains, locus YKL085W, strain MDH1, hits give low values 0.998 | S. cerevisiae deletion strains, locus YKL160W, strain elf1, hits give low values 0.97 | S. cerevisiae deletion strains, locus YKL190W, strain CNB1, hits give low values 0.991 | S. cerevisiae deletion strains, locus YKR001C, strain vps1, hits give low values 0.987 | S. cerevisiae deletion strains, locus YKR026C, strain gcn3, hits give low values 1 | S. cerevisiae deletion strains, locus YKR091W, strain srl3, hits give low values 1.01 | S. cerevisiae deletion strains, locus YLL001W, strain dnm1, hits give low values 0.989 | S. cerevisiae deletion strains, locus YLL026W, hits give low values 1.02 | S. cerevisiae deletion strains, locus YLL041C, strain sdh2, hits give low values 0.995 | S. cerevisiae deletion strains, locus YLR027C, strain aat2, hits give low values 0.988 | S. cerevisiae deletion strains, locus YLR039C, strain RIC1, hits give low values 1.04 | S. cerevisiae deletion strains, locus YLR058C, strain SHM2, hits give low values 1 | S. cerevisiae deletion strains, locus YLR102C, strain apc9, hits give low values 1.01 | S. cerevisiae deletion strains, locus YLR113W, strain HOG1, hits give low values 0.986 | S. cerevisiae deletion strains, locus YLR221C, strain rsa3, hits give low values 0.988 | S. cerevisiae deletion strains, locus YLR258W, strain gsy2, hits give low values 0.978 | S. cerevisiae deletion strains, locus YLR262C, strain YPT6 (second series), hits give low values 1.04 | S. cerevisiae deletion strains, locus YLR262C, strain YPT6, hits give low values 1.05 | S. cerevisiae deletion strains, locus YLR268W, strain sec22, hits give low values 1.05 | S. cerevisiae deletion strains, locus YLR320W, strain mms22, hits give low values 0.957 | S. cerevisiae deletion strains, locus YLR330W, strain CHS5, hits give low values 1 | S. cerevisiae deletion strains, locus YLR342W, strain FKS1 (second series), hits give low values 0.95 | S. cerevisiae deletion strains, locus YLR342W, strain FKS1, hits give low values 0.995 | S. cerevisiae deletion strains, locus YLR357W, strain rsc2, hits give low values 0.968 | S. cerevisiae deletion strains, locus YLR370C, strain arc18, hits give low values 0.979 | S. cerevisiae deletion strains, locus YLR371W, strain rom2, hits give low values 1.01 | S. cerevisiae deletion strains, locus YLR384C, strain iki3, hits give low values 0.981 | S. cerevisiae deletion strains, locus YLR418C, strain cdc73, hits give low values 1.02 | S. cerevisiae deletion strains, locus YML016C, strain PPZ1, hits give low values 0.992 | S. cerevisiae deletion strains, locus YML032C, strain rad52, hits give low values 1.02 | S. cerevisiae deletion strains, locus YML120C, strain ndi1, hits give low values 0.985 | S. cerevisiae deletion strains, locus YML124C, strain tub3, hits give low values 1.01 | S. cerevisiae deletion strains, locus YMR058W, strain fet3, hits give low values 0.984 | S. cerevisiae deletion strains, locus YMR078C, strain ctf18, hits give low values 1.01 | S. cerevisiae deletion strains, locus YMR125W, strain sto1, hits give low values 0.993 | S. cerevisiae deletion strains, locus YMR129W, hits give low values 1 | S. cerevisiae deletion strains, locus YMR205C, strain PFK2, hits give low values 0.957 | S. cerevisiae deletion strains, locus YMR223W, strain ubp8, hits give low values 0.975 | S. cerevisiae deletion strains, locus YMR231W, strain pep5, hits give low values 1 | S. cerevisiae deletion strains, locus YMR263W, strain SAP30, hits give low values 1.02 | S. cerevisiae deletion strains, locus YMR307W, strain GAS1, hits give low values 0.984 | S. cerevisiae deletion strains, locus YNL067W, strain RPL9B, hits give low values 1.01 | S. cerevisiae deletion strains, locus YNL071W, strain lat1, hits give low values 1.02 | S. cerevisiae deletion strains, locus YNL128W, strain TEP1, hits give low values 0.982 | S. cerevisiae deletion strains, locus YNL153C, strain GIM3, hits give low values 1.02 | S. cerevisiae deletion strains, locus YNL183C, strain NPR1, hits give low values 0.944 | S. cerevisiae deletion strains, locus YNL209W, strain ssb2, hits give low values 1 | S. cerevisiae deletion strains, locus YNL233W, strain BNI4, hits give low values 0.992 | S. cerevisiae deletion strains, locus YNL248C, strain rpa49, hits give low values 0.989 | S. cerevisiae deletion strains, locus YNL250W, strain rad50, hits give low values 0.996 | S. cerevisiae deletion strains, locus YNL271C, strain bni1, hits give low values 1.01 | S. cerevisiae deletion strains, locus YNL298W, strain CLA4, hits give low values 0.997 | S. cerevisiae deletion strains, locus YNL307C, strain MCK1, hits give low values 1.01 | S. cerevisiae deletion strains, locus YNL322C, strain KRE1 (second series), hits give low values 0.976 | S. cerevisiae deletion strains, locus YNL322C, strain KRE1, hits give low values 0.991 | S. cerevisiae deletion strains, locus YNR049C, strain mso1, hits give low values 0.997 | S. cerevisiae deletion strains, locus YNR052C, strain pop2, hits give low values 0.979 | S. cerevisiae deletion strains, locus YOL006C, strain TOP1, hits give low values 0.992 | S. cerevisiae deletion strains, locus YOL012C, strain htz1 1.19 | S. cerevisiae deletion strains, locus YOL147C, strain pex11, hits give low values 1.01 | S. cerevisiae deletion strains, locus YOR001W, strain rrp6, hits give low values 0.97 | S. cerevisiae deletion strains, locus YOR061W, strain CKA2, hits give low values 0.991 | S. cerevisiae deletion strains, locus YOR069W, strain VPS5, hits give low values 1 | S. cerevisiae deletion strains, locus YOR070C, strain gyp1, hits give low values 0.995 | S. cerevisiae deletion strains, locus YOR080W, strain dia2, hits give low values 0.991 | S. cerevisiae deletion strains, locus YOR083W, strain WHI5, hits give low values 0.97 | S. cerevisiae deletion strains, locus YOR106W, strain vam3, hits give low values 0.987 | S. cerevisiae deletion strains, locus YOR136W, strain idh2, hits give low values 1 | S. cerevisiae deletion strains, locus YOR144C, strain elg1, hits give low values 1 | S. cerevisiae deletion strains, locus YOR184W, strain ser1, hits give low values 1.01 | S. cerevisiae deletion strains, locus YOR231W, strain MKK1, hits give low values 0.978 | S. cerevisiae deletion strains, locus YOR265W, strain rbl2, hits give low values 0.986 | S. cerevisiae deletion strains, locus YOR270C, strain vph1, hits give low values 0.963 | S. cerevisiae deletion strains, locus YOR290C, strain snf2, hits give low values 0.963 | S. cerevisiae deletion strains, locus YOR316C, strain cot1, hits give low values 1 | S. cerevisiae deletion strains, locus YPL051W, strain arl3, hits give low values 0.963 | S. cerevisiae deletion strains, locus YPL055C, strain LGE1, hits give low values 0.994 | S. cerevisiae deletion strains, locus YPL078C, strain atp4, hits give low values 0.972 | S. cerevisiae deletion strains, locus YPL106C, strain sse1, hits give low values 0.956 | S. cerevisiae deletion strains, locus YPL240C, strain hsp82, hits give low values 0.981 | S. cerevisiae deletion strains, locus YPL241C, strain CIN2, hits give low values 1 | S. cerevisiae deletion strains, locus YPL256C, strain CLN2, hits give low values 0.994 | S. cerevisiae deletion strains, locus YPR119W, strain clb2, hits give low values 0.999 | S. cerevisiae deletion strains, locus YPR141C, strain kar3, hits give low values 1.01 | S. cerevisiae deletion strains, locus YPR163C, strain tif3, hits give low values 1.02 | S. cerevisiae deletion strains, locus YPR167C, strain met16, hits give low values 1 | S. cerevisiae deletion strains, strain wtn01, hits give low values 1.01 | S. cerevisiae strains, strain wild type, hits give low values 0.99
